The source of these data is article PMC11062922 (Nature Chemical Biology, 2023).

What all share (parameters): species or system human, MV4-11 + K-562 + COLO205 + SK-N-BE2 + OVCAR-8
The test system of experiment [1] is ADCK1. The following applies: read-out: apparent Kd, compound concentrations: 100 nM and 1000 nM (sheet 'Samples'), n = 1.
The test system of experiment [2] is ADK. To be noted: read-out: apparent Kd; compound concentrations: 100 nM and 1000 nM (sheet 'Samples'), CATDS: 4.5787667935106503E-2; n = 1.
The test system of experiment [3] is CDK4. To be noted: read-out: apparent Kd; compound concentrations: 100 nM and 1000 nM (sheet 'Samples'), CATDS: 4.6312693671670499E-2; n = 1.
Experiment [4] deals with CSNK1D. To be noted: read-out: apparent Kd; compound concentrations: 100 nM and 1000 nM (sheet 'Samples'), CATDS: 7.6669822847603902E-2; n = 1.
Experiment [5] deals with CSNK1E. The following applies: read-out: apparent Kd; compound concentrations: 100 nM and 1000 nM (sheet 'Samples'), CATDS: 6.5483605156218705E-2; n = 1.
The test system of experiment [6] is MAP4K5. The following applies: read-out: apparent Kd; compound concentrations: 100 nM and 1000 nM (sheet 'Samples'), CATDS: 6.0957264613737197E-2; n = 1.
Experiment [7] deals with PRKACA. To be noted: read-out: apparent Kd, compound concentrations: 100 nM and 1000 nM (sheet 'Samples'), n = 1.
For experiment [8], the system named is PRKACB. To be noted: read-out: apparent Kd, compound concentrations: 100 nM and 1000 nM (sheet 'Samples'), n = 1.
Experiment [9] concerns PRKCD. To be noted: read-out: apparent Kd, compound concentrations: 100 nM and 1000 nM (sheet 'Samples'), n = 1.
For experiment [10], the system named is PRKCQ. The following applies: read-out: apparent Kd; compound concentrations: 100 nM and 1000 nM (sheet 'Samples'), CATDS: 0.20872331441348899; n = 1.
The subject of experiment [11] is PRKD2. The following applies: read-out: apparent Kd; compound concentrations: 100 nM and 1000 nM (sheet 'Samples'), CATDS: 0.17196563894613301; n = 1.
Experiment [12] has as its system PRKD3. The following applies: read-out: apparent Kd; compound concentrations: 100 nM and 1000 nM (sheet 'Samples'), CATDS: 0.24703755989756301; n = 1.
Experiment [13] deals with RPS6KB1. The following applies: read-out: apparent Kd, compound concentrations: 100 nM and 1000 nM (sheet 'Samples'), n = 1.
In experiment [14] the test system is TNIK. To be noted: read-out: apparent Kd; compound concentrations: 100 nM and 1000 nM (sheet 'Samples'), CATDS: 0.113919393065207; n = 1.
Experiment [15] has as its system AKT1. The following applies: read-out: apparent Kd; compound concentrations: 100 nM and 1000 nM (sheet 'Samples'), CATDS: 2.85422229355832E-2; n = 1.
The subject of experiment [16] is AKT2. To be noted: read-out: apparent Kd; compound concentrations: 100 nM and 1000 nM (sheet 'Samples'), CATDS: 2.77493450407107E-2; n = 1.
The test system of experiment [17] is CDC42BPG. To be noted: read-out: apparent Kd; compound concentrations: 100 nM and 1000 nM (sheet 'Samples'), CATDS: 4.9906722196616002E-2; n = 1.
Experiment [18] concerns CLK1. The following applies: read-out: apparent Kd; compound concentrations: 100 nM and 1000 nM (sheet 'Samples'), CATDS: 3.0057021324399399E-2; n = 1.
Experiment [19] deals with CLK4. The following applies: read-out: apparent Kd; compound concentrations: 100 nM and 1000 nM (sheet 'Samples'), CATDS: 3.6459308399585902E-2; n = 1.
Experiment [20] has as its system CSNK1A1. To be noted: read-out: apparent Kd; compound concentrations: 100 nM and 1000 nM (sheet 'Samples'), CATDS: 2.8495259280969999E-2; n = 1.
The test system of experiment [21] is CSNK2A1;CSNK2A3. The following applies: read-out: apparent Kd; compound concentrations: 100 nM and 1000 nM (sheet 'Samples'), CATDS: 2.5783405582401799E-2; n = 1.
Experiment [22] relates to HSP90AA1. The following applies: read-out: apparent Kd; compound concentrations: 100 nM and 1000 nM (sheet 'Samples'), CATDS: 2.5840975218280202E-2; n = 1.
Experiment [23] deals with IARS. The following applies: read-out: apparent Kd; compound concentrations: 100 nM and 1000 nM (sheet 'Samples'), CATDS: 2.4824684596515999E-2; n = 1.
Experiment [24] concerns ILK. The following applies: read-out: apparent Kd; compound concentrations: 100 nM and 1000 nM (sheet 'Samples'), CATDS: 2.4595530906688499E-2; n = 1.
In experiment [25] the test system is LATS1. The following applies: read-out: apparent Kd; compound concentrations: 100 nM and 1000 nM (sheet 'Samples'), CATDS: 4.0745202540463502E-2; n = 1.
Experiment [26] relates to MAPK11. To be noted: read-out: apparent Kd; compound concentrations: 100 nM and 1000 nM (sheet 'Samples'), CATDS: 3.2120600016528701E-2; n = 1.
In experiment [27] the test system is MAPK14. To be noted: read-out: apparent Kd; compound concentrations: 100 nM and 1000 nM (sheet 'Samples'), CATDS: 2.84299118528781E-2; n = 1.
Experiment [28] deals with MELK. To be noted: read-out: apparent Kd; compound concentrations: 100 nM and 1000 nM (sheet 'Samples'), CATDS: 2.8403307321335999E-2; n = 1.
The test system of experiment [29] is PKN1. To be noted: read-out: apparent Kd; compound concentrations: 100 nM and 1000 nM (sheet 'Samples'), CATDS: 3.7770198987071901E-2; n = 1.
For experiment [30], the system named is PKN2. To be noted: read-out: apparent Kd; compound concentrations: 100 nM and 1000 nM (sheet 'Samples'), CATDS: 2.64555223020508E-2; n = 1.
Experiment [31] relates to PRKCA. To be noted: read-out: apparent Kd; compound concentrations: 100 nM and 1000 nM (sheet 'Samples'), CATDS: 2.8417130340745399E-2; n = 1.
Experiment [32] concerns PRKG1. To be noted: read-out: apparent Kd; compound concentrations: 100 nM and 1000 nM (sheet 'Samples'), CATDS: 5.7321528324025303E-2; n = 1.
The subject of experiment [33] is PYGL. The following applies: read-out: apparent Kd; compound concentrations: 100 nM and 1000 nM (sheet 'Samples'), CATDS: 2.4948391152713498E-2; n = 1.
Experiment [34] concerns RIOK2. The following applies: read-out: apparent Kd; compound concentrations: 100 nM and 1000 nM (sheet 'Samples'), CATDS: 4.2618907121449799E-2; n = 1.
For experiment [35], the system named is ROCK1. The following applies: read-out: apparent Kd; compound concentrations: 100 nM and 1000 nM (sheet 'Samples'), CATDS: 5.0643849743389702E-2; n = 1.
Experiment [36] relates to ROCK2. To be noted: read-out: apparent Kd; compound concentrations: 100 nM and 1000 nM (sheet 'Samples'), CATDS: 5.2344501044754001E-2; n = 1.
The subject of experiment [37] is SYK. The following applies: read-out: apparent Kd; compound concentrations: 100 nM and 1000 nM (sheet 'Samples'), CATDS: 2.51844401612667E-2; n = 1.
Experiment [38] has as its system T1, T10.
T1 construct: gene NAT10
To be noted: read-out: apparent Kd; compound concentrations: 100 nM and 1000 nM (sheet 'Samples'), CATDS: 2.6247989636004901E-2; n = 1.

Read-outs that look alike come from different tables or passages of the source.

Regarding `Cc1n[nH]c2ccc(-c3cc(OC[C@@H](N)Cc4c[nH]c5ccccc45)cnc3-c3ccoc3)cc12.Cc1n[nH]c2ccc(-c3cc(OC[C@@H](N)Cc4c[nH]c5ccccc45)cnc3-c3ccoc3)cc12.O=C(O)C(F)(F)F.O=C(O)C(F)(F)F.O=C(O)C(F)(F)F` [GSK562689A], the potency estimated from few doses is 2150 nM in experiment [1] (CATDS: 4.4524563972159897E-2); 1830 nM in experiment [2]; 1720 nM in [3]; 302 nM in experiment [4]; 464 nM in [5]; 577 nM in experiment [6]. The potency estimated from few doses in experiment [7] (CATDS: 6.9210809350161107E-2) is 396 nM; in experiment [8] (CATDS: 6.0886440238293899E-2), 579 nM; in [9] (CATDS: 6.5587395591723996E-2) it was 462 nM; in experiment [10], 41.7 nM; in [11], 57.2 nM; in experiment [12], 32.3 nM. For the same molecule, the potency estimated from few doses was 518 nM in [13] (CATDS: 6.31408503509263E-2) and 123 nM in experiment [14].
For the molecule `CN(C)CCNS(=O)(=O)c1ccc(-c2ccnc3[nH]ccc23)cc1` [GSK977620A], the potency estimated from few doses in experiment [1] (CATDS: 9.92203055838001E-2) is 145 nM; in experiment [15], 1480 nM; in experiment [16], 1600 nM; in experiment [17], 449 nM; in experiment [18], 1300 nM; in [19] it was 827 nM. Further, the potency estimated from few doses in [20] was 1490 nM; in experiment [21], 1990 nM; in [22], 1980 nM; in [23] it was 2250 nM; in [24] it was 2330 nM; in experiment [25] it was 658 nM. Further, the potency estimated from few doses in experiment [26] is 1100 nM; in experiment [27], 1500 nM; in experiment [28], 1500 nM; in [29] it was 768 nM; in experiment [30] it was 1840 nM; in experiment [7] (CATDS: 4.8150008864783198E-2) it was 479 nM. Besides, the potency estimated from few doses was 738 nM in [8] (CATDS: 3.8489694396370601E-2); 1500 nM in experiment [31]; 1730 nM in [9] (CATDS: 2.7001587668499999E-2); 352 nM in [32]; 2220 nM in experiment [33]; 602 nM in experiment [34]. Moreover, the potency estimated from few doses in experiment [35] was 437 nM; in experiment [36] it was 412 nM; in [13] (CATDS: 2.7290145261830101E-2) it was 1680 nM; in experiment [37], 2150 nM; in [38], 1890 nM.
